Assay outcomes (PubChem)
Sampled rows, rich in hits. Any-hit rate of the full collection: about 7.4%.
SMN2 splice enh – enhancers of SMN2 splice variant expression; hit rate 2.8% among 210,000; Potency, µM (series often up to 46.1 µM), for the others: top-dose activity change, positive = activation, usual class: activators; HEK293 SMN2-luciferase splicing reporter, luminescence, 30-36 h; AID 1458; further: % of control where 0% means no effect; nearly all actives have a fitted effect of over 55% in size
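HEK293 cells carry an SMN2 minigene-luciferase reporter in which exon 7 inclusion puts luciferase in frame. Cells were seeded at 2000 cells/well, attached for 10-12 hours, then exposed to compounds for 30-36 hours at 37C before ONE-Glo luminescence.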
FLuc counter – firefly luciferase modulation, counter-screen for miR-21 project; P08659; purified FLuc, Km substrates, luminescence inhibition; Potency, µM (series often up to 57.5 µM), for inactives: at the highest dose activity change, negative = inhibition, hits mostly inhibitors; hit rate 6.9% among 360,000; AID 588342;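 further: plate controls were vehicle for no effect and reference inhibitor for full effect; nearly all actives have a fitted effect of over 55% in size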
Target sequence (P08659 whole entry, looked up): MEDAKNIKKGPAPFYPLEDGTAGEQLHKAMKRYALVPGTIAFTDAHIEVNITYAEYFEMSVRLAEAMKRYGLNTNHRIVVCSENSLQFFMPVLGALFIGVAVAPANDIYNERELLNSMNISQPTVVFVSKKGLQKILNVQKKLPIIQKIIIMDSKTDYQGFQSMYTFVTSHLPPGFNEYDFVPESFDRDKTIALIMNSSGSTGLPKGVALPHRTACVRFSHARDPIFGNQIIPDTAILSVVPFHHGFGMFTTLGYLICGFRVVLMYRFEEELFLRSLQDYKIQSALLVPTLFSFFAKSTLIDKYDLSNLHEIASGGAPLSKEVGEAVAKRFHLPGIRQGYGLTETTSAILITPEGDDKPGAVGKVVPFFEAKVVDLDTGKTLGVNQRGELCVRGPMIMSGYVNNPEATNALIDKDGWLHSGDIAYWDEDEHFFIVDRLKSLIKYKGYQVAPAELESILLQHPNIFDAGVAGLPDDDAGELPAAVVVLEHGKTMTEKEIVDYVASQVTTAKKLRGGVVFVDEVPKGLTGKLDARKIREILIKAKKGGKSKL
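Purified P. pyralis luciferase, 10 nM final, with Km-level 10 uM D-luciferin and 10 uM ATP in 50 mM Tris acetate pH 7.5, 10 mM Mg acetate, 0.01% Tween-20, 0.05% BSA; 6-point qHTS titration about 60 µM downward; luminescence read.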
Rab9 prom act – activators of Rab9 promoter; Huh7 Rab9 promoter-luciferase reporter, luminescence, 24 h; Potency, µM (titrated, usually from 9.22 µM), inactives show at the top dose activation, negative = inhibition, actives largely listed as activators; hit rate 2.8% among 320,000; further: % of control where 0% means no effect; nearly all actives have a fitted effect of over 60% in size
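Steps: seed 1500 Huh7 Rab9-luc cells per well, rest 2 h at 37 °C; add compound in DMSO; incubate 24 h; add luciferase reagent, 10 min ambient; read luminescence.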
ELG1 genotox – induces genotoxicity in HEK293T cells with luciferase-tagged ELG1; HEK293T ELG1-luciferase reporter, luminescence, 16 h; Potency, µM (doses to about 46 µM), inactives show top-dose activity change, positive = activation, actives largely listed as activators; hit rate 1.3% among 330,000; AID 504466; further: % of control where 0% means no effect; nearly all actives have a fitted effect of over 60% in size
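Reporter readout depends on ELG1 protein level, which increases with genetic stress. After 16 hr compound exposure at 37 °C, luciferase activity was quantified using ONE-Glo.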
NPC1 prom act – activates the NPC1 promoter. Huh7 NPC1 promoter luciferase reporter, 24 h. Potency, µM (top dose mostly 9.22 µM), without a hit: at the highest dose activation, most hits filed as activators. hit rate 2.4% among 320,000; further: % of control where 0% means no effect; nearly all actives have a fitted effect of over 60% in size
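Luminescence read-out of NPC1 promoter-driven luciferase in stably transfected Huh7 cells; compounds delivered in DMSO and left 24 h at 37C, 5% CO2, qHTS titration format.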
* = called active by the depositor; ? = inconclusive; . = not tested or not shown; [ ] = another dose, or the depositor's remark. The call rests on the fitted dose curve; in most records, active means well fitted curve in the direction sought with a large enough effect; inconclusive means small, poorly fitted or top-dose-only effect, or another doubt; inactive means no such curve, though single readings can be large; an effect the other way counts as inactive or inconclusive. Potency means the concentration at half of the fitted maximal effect.

SMILES	SMN2 splice enh	FLuc counter	Rab9 prom act	ELG1 genotox	NPC1 prom act
O=C(Nc1c(-c2ccccc2)nc2ccccn12)c1cccs1	-12%	-4%	2%	4%	-1%
O=C(Nc1ccn(Cc2ccccc2F)n1)c1ccc(COc2ccccc2Cl)cc1	-84%	-3%	-15%	-9%	-2%
Clc1ccc(-c2cn3nc4c(nc3n2)CCCC4)cc1	1.8µM*	0.24µM*	0.32µM*	?	0.2µM*
COc1ccc(-c2nc(CNC(=O)Nc3ccccc3)c(C)o2)cc1	.	1%	.	.	.
N/C(=N/OCC(=O)Nc1cccc2ccccc12)c1nonc1N	-11%	-6%	1%	-2%	3%
COc1ccc(C(=O)Nc2nnc(Cc3ccc(OC)c(OC)c3)s2)cc1	.	-15%	10%	1%	-2%
Clc1ccc(-c2csc(-c3ccno3)n2)cc1	.	?	2%	8%	0%
c1ccc2c(c1)-c1nc3ccccc3cc1[C@H]2N1CCOCC1	-14%[9.22 µM]	.	.	.	.
CSc1ccc(CNc2ccccn2)cc1	12%	15µM*	?	?	?
COCCn1c(C)cc(C(=O)COC(=O)c2ccccc2Br)c1C	.	0.095µM*	-11%	0.21µM*	-7%
NC(=O)COC(=O)c1cc(=O)[nH]c2ccccc12	.	1%	0%	0%	-3%
Cc1ccc(N=Nc2[nH]c3ccccc3c2O)cc1	13µM*	?	19%	?	5%
COc1cc(/C=N/NC(=O)c2ccccn2)ccc1OC(=O)c1cccs1	.	13µM*	21%	?	?
COc1ccc2nc(C)c3cc(C)oc3c2c1	-13%	-2%	-14%	-4%	-3%
Cc1ccccc1NC(=O)c1cc2c(-c3ccccc3)nn(-c3ccccc3)c2s1	23%	0%	.	.	.
COc1ccccc1C1=NOC(CN2C(=O)c3ccccc3S2(=O)=O)C1 (centres undefined)	.	8.5µM*	4µM*	?	2.8µM*
Cc1cc(C(=O)Nc2ccc([N+](=O)[O-])cn2)cs1	.	11µM*	3.5µM*	9.2µM*	2.5µM*
Cc1c(/C(O)=C2/C(=O)C(=O)N(Cc3cccnc3)C2c2cccs2)cnn1-c1ccccc1 (centres undefined)	-29%	-2%[2.3 µM]	3.5µM*	?	?
Cc1ccc(Nc2nc(N)c([N+](=O)[O-])c(NCCO)n2)cc1C	.	15µM*	10%	18%	20%
COc1ccccc1NC(=S)N(CCN1CCCCCC1)Cc1cccs1	9%	0%	-14%	-15%	-7%
C=CCn1c(=S)[nH]c2scc(-c3cccs3)c2c1=O	-79%	13µM*	1%	-21%	-3%
CC(Sc1nnc2ccc3ccccc3n12)C(=O)Nc1ccc(Cl)cc1 (centres undefined)	.	1%	.	.	.
CC1Cc2ccccc2N1C(=O)/C=C/c1cccc(F)c1 (centres undefined)	11µM*	6µM*	1.8µM*	?	2.2µM*
COc1ccc(NC(=O)CSc2nc3ccccc3c(=O)[nH]2)cc1S(N)(=O)=O	.	19µM*	0%	2%	1%
O=C(Nc1ccccc1F)c1ccc(COc2ccc(Cl)cc2Cl)o1	13µM*	?	0%	-3%	-1%
SMILES	SMN2 splice enh	FLuc counter	Rab9 prom act	ELG1 genotox	NPC1 prom act
CCOc1cc(C=O)ccc1OCCSc1ccc(C)cc1	-12%	-5%	-5%	0%	-1%
COc1ccc(OC)c(NC(=O)CN2C(=O)C(C)N(c3ccc(C)cc3)C2=O)c1 (centres undefined)	.	0%	1%	-2%	0%
Cc1ccc(NC(=O)c2ccc(S(=O)(=O)N3CCC(C)CC3)cc2)nc1	.	?	-5%	18µM*	0%
Cn1ccc2cc3c(cc21)CCN3C(=O)Nc1cccnc1	?	6µM*	3.2µM*	?	3.7µM*
C=CCc1ccc(OCCOc2cccc3ccc(C)nc23)c(OC)c1	7%	11µM*	3%	-6%	-2%
O=C(N/N=C\c1cc(Br)cs1)C1COc2ccccc2O1 (centres undefined)	10%	?	-6%	3%	-17%
O=C(Nc1nc2ccc(F)cc2s1)C1=COCCO1	.	0.43µM*	0.28µM*	?	0.71µM*
CN(C)S(=O)(=O)Nc1ccc(-c2cn3ccsc3n2)cc1	.	27µM*	.	.	.
Cc1ccc(OC(C)C(=O)N(C)Cc2ccccc2)c([N+](=O)[O-])n1 (centres undefined)	.	1%	-4%	11%	-2%
CC(C)(C)c1csc(NC(=O)c2ccccc2O)n1	.	0.54µM*	?	-3%	?
CNc1nc(-c2ccc3c(c2)CCN3C(=O)c2ccccc2F)cs1	13µM*	1.5µM*	0.56µM*	?	1.6µM*
O=S(=O)(Nn1c(O)c(C=C2N=c3ccccc3=N2)sc1=S)c1ccccc1	.	15µM*	1%	-5%	-2%
Nc1ccc(-c2nc3cc(N)ccc3o2)cc1	.	2.7µM*	0.63µM*	5.2µM*	0.4µM*
CC(C)(C)C(=O)OCc1nc(-c2ccc(Cl)cc2)cs1	.	1.2µM*	4.5µM*	?	3.5µM*
COc1cccc(Nc2nc(N)nc(CCl)n2)c1	.	21µM*	-50%	-7%	-41%
COc1ccc(-c2ccc(-c3noc(-c4ccc(OC)c(OC)c4)n3)c(OC)n2)cc1	-21%	0%	3%	0%	-2%
O=C(NCc1nc(-c2ccc(C(F)(F)F)cc2)no1)Nc1cc(Cl)cc(Cl)c1	.	5%	4%	15%	0%
CN(C(=O)CSc1ncnc2sc(-c3ccccc3)cc12)C1CCS(=O)(=O)C1 (centres undefined)	-47%	17µM*	9%	-6%	-1%
CCOc1ccccc1N/C(=N/c1nc(C)cc(C)n1)NC(=O)Nc1ccc(Cl)c(Cl)c1	-37%	3%	0%	0%	-3%
CSc1nnc(-c2sccc2-n2cccc2)o1	0%	0%	-7%	-7%	-8%
Cc1cc(C)c2c(=O)cc(C(=O)Nc3ccccc3Cl)oc2c1	14%	-1%	.	.	.
O=C1C(=Cc2ccc(Br)o2)C(=O)c2ccccc21	9%	13µM*	22%	7%	9%
CCOC(=O)C1CCN(C(=O)c2ccc3c(c2)NC(=O)/C(=C\c2ccc(C)cc2)S3)CC1	.	24µM*	1%	0%	-5%
O=S(=O)(Nc1cccc(-c2ccc(N3CCCC3)nn2)c1)c1ccc(F)cc1F	.	15µM*	.	.	.
CC1CCN(S(=O)(=O)c2cccc(C(=O)NNC(=O)c3ccco3)c2)CC1	.	2%	2%	-1%	0%
Cc1ccc(C=Nc2ccccc2C(N)=O)cc1	6%	?	-16%	?	-19%
COc1ccc(C(=O)Cn2nnc(-c3ccccc3F)n2)cc1	.	15µM*	28%	4%	21%
COc1cc(C)c(C)cc1S(=O)(=O)Nc1cccc(-c2ccc(N3CCOCC3)nn2)c1	.	27µM*	.	.	.
